HT1080 IDH1KD tx: HT-1080 IDH1 knockdown cell toxicity (counter line). HT-1080 IDH1 knockdown viability, ATP luminescence, 48 h. Potency, µM (titrated, usually from 46.1 µM), hits mostly cytotoxic. 2% of 360,000 active. AID 686971
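After a 2 h attachment period, IDH1KD HT-1080 cells took pin-transferred compound for 48 h at 37 °C; ATP-based luminescence after 10 min room-temperature reagent incubation reported viability.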
S2 tox: reduces viability in counter-screen for ATXN expression inhibitors; S2 cells (HEK-293 line with an ATXN2-luciferase reporter) viability, CellTiter-Fluor protease fluorescence, 24 h; Potency, µM (top dose mostly 56.7 µM), most hits filed as cytotoxic; 0.49% of 400,000 active; note: nearly all actives have a fitted effect of over 40% in size
HepG2 viability: kills HepG2 cells in TGF-b inhibitor counter-screen. HepG2 CAGA-GFP viability, ATP luminescence, 18 h. 0.76% of 410,000 active. Potency, µM (series often up to 46.1 µM), usual class: cytotoxic. AID 588856
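HepG2 CAGA-GFP cells (1000/well, DMEM with 1% FBS) received compound, then TGF-beta at 500 pg/mL final, and were incubated 18 hours at 37 degrees C. Viability was read by CellTiter-Glo luminescence. Media-only wells were set as complete cell-killing and DMSO as no toxicity.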
TGFb SMAD3 inh: inhibitors of TGF-b signaling | AID 588855 | Potency, µM (highest dose often 46.1 µM), hits mostly inhibitors | 1.2% of 410,000 active | HepG2 CAGA-GFP TGF-b/SMAD3 reporter, GFP fluorescence, 18 h; TGF-beta stimulated, 500 pg/mL final; note: nearly all actives have a fitted effect of over 65% in size
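Smad-responsive CAGA-GFP expression was quantified in HEPG2 cells exposed to compounds and 500 pg/mL final TGF-beta for 18 h at 37 degrees C; unstimulated wells defined full inhibition.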
ATXN2 expr inh: ATXN2 expression inhibition; Potency, µM (highest dose often 57 µM), hits mostly inhibitors; HEK-293 ATXN2-luciferase reporter, luminescence, 24 h; 0.72% of 360,000 active; AID 1745845; note: nearly all actives have a fitted effect of over 55% in size
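qHTS (up to 57 uM final) was run with 24 h compound exposure of reporter cells at 37 °C. Each well was multiplexed: SteadyGlo luminescence measured ATXN2-luciferase expression after a fluorogenic Gly-Phe-AFC viability readout (25 uM final).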
HT1080NT lethal: kills 2HG-producing HT-1080-NT fibrosarcoma cells | HT-1080-NT fibrosarcoma viability, CellTiter-Glo ATP luminescence, 48 h | 1.6% of 360,000 active | Potency, µM (doses to about 46.1 µM), usual class: cytotoxic;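 note: NT is the 2HG producing partner of a matched IDH1 knockdown line; nearly all actives have a fitted effect of over 55% in size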
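HT-1080-NT fibrosarcoma cells (2HG-overproducing), 750 cells/well in RPMI with 5% FBS, dosed after 2 h and incubated 48 h at 37C. CellTiter-Glo luminescence normalized to DMSO and no-cell wells; concentration-response curves fitted and classed.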
Hits are given with their value; i = inactive; ? = inconclusive; nt = not tested or not shown. Only some compounds are listed: those with a hit (about 3.8% of all), similar ones and a draw of the others. Calls come from the whole dose curve; as a rule, active = well fitted curve in the direction sought with a large enough effect; inconclusive = small, poorly fitted or top-dose-only effect, or another doubt; inactive = no such curve, though single readings can be large; an effect the other way counts as inactive or inconclusive.

SMILES | HT1080 IDH1KD tx | S2 tox | HepG2 viability | TGFb SMAD3 inh | ATXN2 expr inh | HT1080NT lethal
CCCCc1c(-c2ccc(OC)c(OC)c2)ncn1CCc1ccccc1OC | 12µM | nt | nt | nt | ? | 15µM
CCc1cc2c(Sc3nc4ccccc4s3)ncnc2s1 | ? | ? | i | i | ? | 5.2µM
CC1CCN(C(=O)Nc2ccc3nc(-c4ccco4)c(-c4ccco4)nc3c2)CC1 | nt | nt | i | ? | nt | nt
Cc1nn(-c2ccccc2)c(C)c1/C=N/NC(=O)CSc1nc2ccccc2c(=O)n1-c1ccc(Br)cc1 | 13µM | nt | i | ? | ? | 21µM
O=C(Nc1nc2cccc(-c3ccc(CN4CCS(=O)(=O)CC4)cc3)n2n1)C1CC1 | nt | nt | nt | nt | i | nt
COc1cc(NC(C)=O)ccc1-c1cc2ccccc2oc1=O | ? | i | i | ? | i | i
O=C(Nc1ccc(F)cc1)C(CCc1ccccc1)N1CCN(c2ccncc2)CC1 (stereo not given) | ? | nt | nt | nt | nt | 21µM
O=C(/C(=C/c1ccc(Cl)cc1)c1nc2ccccc2[nH]1)c1ccccc1 | 4.1µM | nt | 2.5µM | 5µM | ? | 2.9µM
Oc1ccc(C[C@H]2CN([C@@H](Cc3ccccc3)CN3CCC[C@@H]3CN3C(=S)NC[C@@H]3Cc3ccccc3)C(=S)N2CC2CCCCC2)cc1 | ? | ? | i | 13µM | i | 23µM
COc1ccccc1/C=C/C1(C(=O)NC2CCCC2)CC(=O)N1c1ccccc1 (stereo not given) | ? | ? | i | ? | nt | 16.4µM
COc1ccc(NC(=O)C2Cc3c(-c4cccc(F)c4)ccnc3O2)cc1 (stereo not given) | ? | i | i | i | i | i
O=C(c1ccoc1)N1CCOc2ccc(CN3CCC(Oc4cccnc4)CC3)cc2C1 | nt | i | nt | nt | nt | nt
O=C(Nc1cccc(F)c1)N(Cc1ccc(Cl)cc1)CC(O)C(F)(F)F (stereo not given) | ? | ? | i | ? | ? | 21µM
Cc1cnc(-n2ncc(C(=O)NCCc3cccnc3)c2C)nc1-c1ccc(F)cc1 | nt | i | nt | nt | nt | nt
CCOc1ccc(-c2cc(C(=O)O)c3ccccc3n2)c(OCC)c1 | 7.08µM | i | i | i | i | 14.1µM
COC(=O)[C@H](CCSC)NC(=O)N1CCC(C)CC1 | i | i | i | i | i | i
COc1ccc2nc(SCC(=O)NC3CCCC3)c(C)cc2c1 | 5.8µM | i | i | ? | i | ?
COc1ccc2c(c1)c1c(c(=O)n(-c3ccccc3C)c(=O)n1CC(=O)NCc1ccc(C)cc1)n2C | nt | ? | i | ? | i | nt
O=C(N/N=C/c1ccccc1F)NC12CC3CC(CC(C3)C1)C2 | i | i | i | i | i | i
Cc1ccc2nc(SCC(=O)N/N=C/c3ccco3)cc(C)c2c1 | i | i | i | i | i | i
COc1cccc(/C=C/C(=O)c2ccc(C)c([N+](=O)[O-])c2)c1 | i | i | i | ? | i | ?
COc1ccccc1-c1nnc2sc(-c3ccc(N(C)C)cc3)nn12 | 0.52µM | ? | i | ? | i | 0.92µM
COc1cc(N(C)C)c(OC)cc1/C=C1\C=Cc2ccccc21 | nt | nt | i | i | nt | nt
COc1ccc(S(=O)(=O)Nc2ccc3oc4c(c3c2)CCCC4)cc1 | nt | ? | i | 13µM | ? | nt
COc1ccc(/C=C/C(=O)c2ccc(C)c([N+](=O)[O-])c2)cc1O | ? | i | 20µM | 18µM | i | i
SMILES | HT1080 IDH1KD tx | S2 tox | HepG2 viability | TGFb SMAD3 inh | ATXN2 expr inh | HT1080NT lethal
Cc1c(-c2nc(N)nc(Nc3ccccc3F)n2)oc2ccccc12 | i | i | i | i | i | i
Cc1ccc(NS(=O)(=O)c2ccc(-c3cnc(C4CC4)o3)cc2)cc1 | ? | ? | i | ? | nt | ?
O=S(=O)(Nc1ccc(F)c(C(F)(F)F)c1)c1ccc(N2CCCCS2(=O)=O)cc1 | nt | i | i | 10µM | i | nt
COC(=O)COc1ccc(S(=O)(=O)Nc2ccc(C(N)=O)cc2)cc1Cl | i | i | i | i | i | i
O=C1c2ccccc2/C(=C\c2ccc3[nH]ccc3c2)N1c1ccccc1 | i | ? | i | i | i | i
O=S1(=O)N[C@@H](Cc2ccccc2)COc2cccc(N3CCN(Cc4ccccc4F)CC3)c21 | ? | 28µM | nt | nt | ? | ?
CCCc1cc(=O)[nH]c(Nc2cc(Cl)cc(Cl)c2)n1 | nt | ? | i | ? | ? | nt
C/C(=N\NC(=O)c1cc(-c2cccc([N+](=O)[O-])c2)n[nH]1)c1ccccc1O | 23µM | i | i | ? | ? | ?
Nc1ncnc2c1ncn2CCOc1ccccc1 | i | i | i | ? | i | i
CCCSC(=S)c1c(C)[nH]n(-c2ccccc2)c1=O | 13µM | nt | i | i | 25µM | ?
CCC1CN(CC(=O)NC(C)c2c(C)nn(C)c2C)Cc2cc(OC)ccc2O1 (stereo not given) | nt | i | nt | nt | nt | nt
COc1cccc(NC(=O)CSc2nnc3[nH]c(=O)cc(-c4ccccc4)n23)c1 | nt | nt | i | i | nt | nt
COc1ccccc1-c1ccnc(-n2ncc(C(=O)N(C)C(C)c3ccon3)c2C2CC2)n1 (stereo not given) | nt | i | nt | nt | nt | nt
Cc1ccc(NS(=O)(=O)c2ccc(NC(=O)CSc3ccc(Cl)cc3)cc2)c(C)c1 | ? | ? | i | i | i | 16.4µM
O=C(C[C@H]1C[C@H](C(=O)N2CCOCC2)[C@@]2(CCC3CCCC3)c3[nH]c4cc(-c5ccco5)ccc4c3CCN2C1=O)NCCCn1ccnc1 | 16µM | ? | i | ? | ? | ?
CSc1ccc(CNC(=O)CN2C(=O)C3CCCCN3c3ccc(C(=O)N4CCCC4)cc32)cc1 (stereo not given) | nt | i | i | i | i | nt
O=C1c2cccc3cccc(c23)C(=O)N1CCN1CCN(CC(O)COCc2ccc(Cl)cc2)CC1 (stereo not given) | ? | ? | 13µM | 14µM | ? | 21µM
COC(=O)c1ccc(N2CCOCC2)c(NC(=O)Nc2cccc(OC)c2)c1 | i | ? | i | i | 32µM | i
Cc1cccnc1C(NC(=O)C1CCN(CCOc2ccc(F)cc2)CC1)c1ccc(Cl)cc1 (stereo not given) | 16µM | ? | 11µM | ? | i | ?
O=C(c1cc2sccc2n1Cc1ccccc1)N1CCN(c2nc3ccccc3s2)CC1 | 8.2µM | i | i | i | ? | i
COc1cc2c(cc1OC)C1(Nc3c-2c(-c2ccccc2)nn3-c2ccccc2)C(=O)Nc2ccccc21 (stereo not given) | i | i | i | 16µM | i | ?
CCn1ncc(/C=N\NC(=O)c2csc3ccccc23)c1C | 5.17µM | i | i | i | i | ?
Fc1ccc(Nc2nc(SCc3cccc(Cl)c3)nc3ccccc23)cc1 | nt | nt | i | ? | nt | nt
COc1ccc([C@H]2CC(=O)C=C(c3cc(C=O)ccc3OC)C2)cc1 | 15µM | i | i | ? | i | ?
CCCCCCCCN1[C@@H](CC(=O)O)c2ccc(/C=C/C(=O)O)cc2S1(=O)=O | nt | nt | i | i | nt | nt
